Laboratory results reported in PubChem BioAssay AID927 (National Center for Advancing Translational Sciences (NCATS), 2007).
About 65 (0.1%) of roughly 60,000 compounds were called active. The call rests on the fitted dose curve; in most records, active means well fitted inhibition curve with a large enough effect; inconclusive means small, poorly fitted or top-dose-only effect; inactive means no such curve, though single readings can be large or run the other way. What follows is part of a selection rich in actives, with near analogues and random picks from the rest. Non-standard residues stand in square brackets, D forms with d. Residues, ends and D or L forms follow the SMILES beside them. ξ: configuration not given here. ξV = CC(C)C(N)C(=O)O

biological target: Ubiquitin carboxyl-terminal hydrolase 2 (Homo sapiens) (UniProt O75604); experiment: qHTS Assay for Inhibitors of Ubiquitin-specific Protease USP2a; conditions: USP2a enzymatic assay; Potency: qHTS inhibition; series mostly up to 38.3 µM; activity change, negative = inhibition: at the top concentration; further: nearly all actives have a fitted effect of over 60% in size
Sequence (O75604 whole entry, looked up): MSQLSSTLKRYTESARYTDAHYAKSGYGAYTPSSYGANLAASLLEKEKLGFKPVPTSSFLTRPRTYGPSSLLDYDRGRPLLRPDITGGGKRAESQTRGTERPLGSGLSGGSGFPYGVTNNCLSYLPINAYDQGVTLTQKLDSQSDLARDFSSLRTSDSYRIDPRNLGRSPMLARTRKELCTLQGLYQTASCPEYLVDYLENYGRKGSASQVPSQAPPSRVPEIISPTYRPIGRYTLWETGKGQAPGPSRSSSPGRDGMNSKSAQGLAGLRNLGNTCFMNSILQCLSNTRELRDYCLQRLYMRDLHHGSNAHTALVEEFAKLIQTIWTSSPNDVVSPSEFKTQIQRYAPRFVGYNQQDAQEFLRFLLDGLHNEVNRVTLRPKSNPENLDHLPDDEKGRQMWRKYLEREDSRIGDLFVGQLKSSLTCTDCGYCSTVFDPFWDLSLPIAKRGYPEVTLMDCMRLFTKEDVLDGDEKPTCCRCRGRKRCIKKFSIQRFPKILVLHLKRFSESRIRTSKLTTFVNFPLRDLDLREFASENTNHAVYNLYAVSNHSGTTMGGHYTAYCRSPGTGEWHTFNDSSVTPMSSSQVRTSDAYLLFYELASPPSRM
Text: NIH Molecular Libraries Screening Centers Network [MLSCN]
NIH Chemical Genomics Center [NCGC]
PI Name: Nicholson, Ben. Progenra Inc, Malvern, PA
Homeostasis of cellular proteins is maintained through a combination of synthesis and degradation. The pathway that accounts for the majority of protein degradation is the ubiquitin-proteasomal pathway. Ubiquitin (Ub) is highly conserved in all cells and the generation of a multi-Ub chain typically targets proteins for degradation by the proteasome. However, ubiquitination is highly reversible and dynamic. Deubiquitination, the reverse process, is catalyzed through the action of enzymes referred to as isopeptidases or deubiquitinating enzymes (DUBs). This group of enzymes is collectively responsible for maintaining adequate pools of free ubiquitin and regulating the ubiquitination status of cellular proteins. The class of DUBs referred to as the ubiquitin-specific proteases (USP) family functions endoproteolytically to cleave Ub chains from a wide range of protein substrates. USP2a deubiquitinates fatty acid synthase (FASN) which has recently been identified as an emerging oncology target. To identify inhibitors of USP2a a cell-free assay was employed.
The reporter enzyme chosen is phospholipase A2 (PLA2), which has an absolute requirement for a free amino terminus. Thus, fusion of a UBL to the N-terminus of PLA2 inactivates PLA2. When the UBL-PLA2 reporter enzyme is cleaved by USP2, the activated reporter can subsequently act on its substrate, which is the commercially available NBD C6-HPC (Invitrogen). Thus, this coupled assay gives a fluorescent read-out, which is generated through the cleavage of the PLA2 reporter enzyme. The assay, developed by Progenra, Inc. uses Ub-PLA2 and USP2a at near equal and low (nM) amounts and has been licensed for sale by LifeSensors, Inc. as the Ub-IsoPro1 kit.
NCGC Assay Protocol Summary:
The assay buffer, prepared fresh at the day of the assay, contains 20mM Tris-HCl pH 8.0, 2mM CaCl2, 2mM beta-Mercaptoethanol, 0.1% DMSO. 3ul of 40nM (20nM final) USP2 core, which is stored on ice, is dispensed into a medium-binding black solid Kalypsys 1,536 well plate using the Kalypsys dispenser. The assay plate is then pinned with 23nL compound with the Kalypsys pintool in columns 5-48. The controls are pinned as follows: column 1&2 two-fold dilutions of 2M NEM in duplicate; column 3 DMSO; column 4 2M NEM (final concentration 38.2mM). The assay plate is incubated at RT for 30min. Subsequently, 3uL of 40nM (20nM final) Ub-PLA2 and 40uM (20uM final) NBD C6-HPC (stored on ice and protected from light) were dispensed into the plate using the Kalypsys dispenser. Plates were read immediately (0 Hour) on an Envision (Perkin Elmer) plate reader using the following wavelengths Ex 460nm /Em 535nm. Then, the assay plates were incubated for 2.5 hours and read again on the Envision using the same settings
Data were normalized to the to AC100 inhibition (NEM). Concentration-response curves were fitted to the normalized data and the concentration-response curves were then classified based on curve quality (r2), response magnitude and degree of measured activity. The time zero reading was used to flag fluorescence artifacts.
Keywords: ubiquitination, deubiquitination, proteases, profluorescent, MLSMR, MLSCN, NIH Roadmap, qHTS, NCGC

Activity change, negative = inhibition, inactive:
COc1ccccc1CCn1c(=O)c(-c2cn(C)c3ccccc23)nc2cncnc21 195%
CC1CCN(C(=O)Cn2cc(C(=O)c3ccco3)c3ccccc32)CC1 184%
CSc1ccc(S(=O)(=O)Nc2cccc(F)c2)cc1 4.55%
CSCCC(NC(=O)c1ccc(=O)n(C)n1)c1nc2ccccc2[nH]1 (centres undefined) 0.955%
O=C(NCc1ccc2c(c1)OCO2)c1cc2c(s1)CS(=O)(=O)C2 39.2%
c1csc(-c2cn3c(n2)SCC3)c1 15.3%
C/C(=C\C(=O)c1ccc(Br)cc1)N1CCCCC1 41.4%
CC1(C)CC(=O)C=C(NCCCN2CCCC2=O)C1 -3.87%
CC(=O)NS(=O)(=O)c1ccccc1 2.74%
CC1(C)Cc2ccccc2-c2nnc(-c3cccc(O)c3)n21 -2.73%
CS(=O)(=O)N1CCC2(CC1)CN(Cc1cc(C(F)(F)F)cc(C(F)(F)F)c1)C2 22.6%
CC(=O)NC(C(=O)NCC(N)=O)C(C)C (centres undefined) (Ac-[ξV]-Gly-NH2) -3.58%
CCOC(=O)C1Cn2c(nc3c(c2=O)C(C)(CC)Cc2ccccc2-3)S1 (centres undefined) -7.77%
CN1CCCC1CCO[C@@](C)(c1ccccc1)c1ccc(Cl)cc1 (some centres undefined) -0.877%
CCC1CCCCN1C(=O)Nc1cccc(NC(=O)N2CCCCC2CC)c1 (centres undefined) 20.3%
O=C(NCc1ccc(Cl)c(Cl)c1)c1cccnc1 8.48% [at 7.66 µM]
COc1ccc(C2C(C#N)=C(N)Oc3n[nH]c(C)c32)cc1CN1CCN(c2ccc(F)cc2)CC1 (centres undefined) 11%
COCCn1c(=O)c(-c2cc(F)cc(F)c2)nc2cnc(N3CCNCC3)nc21 91.7%
CCCC(CCC(=O)OC)(C(=O)OCC)c1csc(N)n1 (centres undefined) -12.5%
Cc1nn(C)c(C)c1S(=O)(=O)N1CCc2ccccc21 2.65%
C/C=C(/C)C(=O)OC1Cc2c(ccc3ccc(=O)oc23)OC1(C)C (centres undefined) -1.14%
O=C(O)c1ccc(F)c(S(=O)(=O)Nc2ccccc2)c1 -5.39%
C=C(C)C1CC=C(CO)CC1 (centres undefined) -3.8%
CC1C(O)CC2C(C(=O)O)=CO[C@@H](O[C@H]3OC(CO)C(O)C(O)C3O)C21 (some centres undefined) -4.3%
COC(=O)CC1C(C)(C)C(OC(C)=O)C2CC3=C4CC(=O)OC(c5ccoc5)[C@]4(C)CCC3[C@@]1(C)C2=O (some centres undefined) 31.6%
CCOC(=O)CSc1nc2c(c(=O)n(Cc3ccccc3Cl)c(=O)n2C)n1C -0.387%
O=C(O)C(O)[C@@](O)(Cc1ccc(O)cc1)C(=O)O (some centres undefined) -9.13%
CC(=O)OCC(=O)C1CCC2C3CCC4=CC(=O)CC[C@@]4(C)C3CC[C@]12C (some centres undefined) -3.21%
Cc1oc(-c2ccccc2F)nc1CS(=O)(=O)CC(=O)NCCCN(C)C1CCCCC1 7.36%
